# Rows were chosen to be rich in hits. Some 3% of all compounds tested hit in one or more screens of this group.
# SENP8 block-1 = human SENP8 protease inhibitors, primary screen, biochemical, fluorescence, Nedd8 protein substrate, uHTS; recombinant SENP8; inhibition, % at 20 µM; 360,000 tested, 0.64% active; AID 602440, 2012; in the data active = inhibition mostly above about 40%, no sharp cut-off; inactive = mostly below about 27%
# Target sequence (Q96LD8 whole entry, looked up): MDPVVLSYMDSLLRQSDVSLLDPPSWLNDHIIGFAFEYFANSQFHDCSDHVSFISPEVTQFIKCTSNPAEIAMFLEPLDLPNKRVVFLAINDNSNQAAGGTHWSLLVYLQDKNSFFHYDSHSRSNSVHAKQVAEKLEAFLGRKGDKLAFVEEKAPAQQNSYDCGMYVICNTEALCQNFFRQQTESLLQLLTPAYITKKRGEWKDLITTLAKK
# PPC-1+TRAIL kill = compounds killing PPC-1 cancer cells with TRAIL present, primary screen, TRAIL potentiator project, ATPLite luminescence, uHTS; PPC-1 cells + TRAIL, ATPLite viability luminescence; cell killing (% activity), % at 4 µM or 5 µM; 220,000 tested, 0.41% active;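 active = cell killing above 50% in the first pass at 4 µM, then a duplicate retest at 5 µM averaging 50% or more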;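 note: plate controls were cells with TRAIL plus DMSO for no effect and medium-only wells lacking cells for full effect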
# SENP6 block = SENP6 protease inhibitors, primary screen, biochemical, luminescence, uHTS. Sentrin-specific protease 6 (Homo sapiens), Q9GZR1. Recombinant SENP6 catalytic domain, aminoluciferin luminescence. inhibition, % at 10 µM. 330,000 tested, 1.8% active;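 active = inhibition above about 50% at the single tested dose, limit read from the data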;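 note: plate controls were DMSO wells with enzyme for no effect and DMSO wells lacking enzyme for full effect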
# TRAIL sens C8 = viability loss with TRAIL in NB7+C8 cells, primary screen, TRAIL sensitizer project, cell-based, ATPlite luminescence; inhibition (viability loss, TRAIL sensitization), % at 10 µM; 360,000 tested, 1% active; AID 624354, 2012;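 active = compounds causing at least 50% loss of cell viability in the single-dose screen, relative to plate controls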
# SENP7 block = SENP7 protease inhibitors, primary screen, biochemical, luminescence, uHTS; Sentrin-specific protease 7 (Homo sapiens), Q9BQF6; recombinant SENP7, Z-RLRGG-aminoluciferin luminescence, 40 min; inhibition, % at 5 µM; 330,000 tested, 1.5% active;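 active = inhibition above about 50% at the single test dose, limit read from the data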;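 note: plate controls were DMSO with enzyme for no effect and no enzyme buffer wells for full effect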
# Target sequence (Q9BQF6 706-1050 limits assumed): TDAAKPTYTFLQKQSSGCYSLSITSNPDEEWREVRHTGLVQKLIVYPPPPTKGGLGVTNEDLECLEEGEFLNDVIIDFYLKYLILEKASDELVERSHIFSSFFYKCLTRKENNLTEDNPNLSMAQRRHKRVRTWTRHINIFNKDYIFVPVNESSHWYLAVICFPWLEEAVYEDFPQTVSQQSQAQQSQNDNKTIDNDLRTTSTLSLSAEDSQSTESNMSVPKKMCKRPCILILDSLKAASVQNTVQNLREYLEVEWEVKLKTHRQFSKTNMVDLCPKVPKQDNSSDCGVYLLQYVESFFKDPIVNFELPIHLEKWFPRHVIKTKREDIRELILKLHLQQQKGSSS
# SENP8 block-2 = SENP8 protease inhibitors, primary screen, biochemical, luminescence. 330,000 tested, 1.2% active. inhibition, % at 10 µM. purified SENP8, Z-RLRGG-aminoluciferin cleavage; in the data active = inhibition above about 50%
# PPC1 cytotox = cytotoxicity in PPC-1 cells, confirmation, cytotoxicity control for TRAIL apoptosis potentiator project, cell-based, ATP content luminescence; shares compounds with PPC-1+TRAIL kill; PPC-1 viability, ATPlite luminescence, overnight; cytotoxicity, % at 5 µM; 1,200 tested, 50% active;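 active = reconfirmed compounds whose average cytotoxicity reaches 50% or more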;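 note: 0% = DMSO-treated cells and 100% = wells holding medium but no cells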
# SENP8 confirm = SENP8 protease inhibitors, retest, confirmation, biochemical, luminescence, single concentration | Recombinant SENP8, Z-RLRGG-aminoluciferin luminescence, 60 min | inhibition, % at 12.5 µM | AID 488912, 2010 | 6,200 tested, 40% active | shares compounds with SENP7 block;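 active = mean inhibition across replicates above about 50%, limit read from the data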
# SENP6 confirm = SENP6 protease inhibitors, confirmation, biochemical, luminescence, single concentration; 6,200 tested, 58% active; recombinant SENP6, Z-RLRGG-aminoluciferin luminescence; shares compounds with SENP7 block; inhibition, % at 12.5 µM
# SENP7 conf = SENP7 protease inhibitors, retest, confirmation, biochemical, luminescence, single concentration; shares compounds with SENP7 block; recombinant SENP7, Z-RLRGG-aminoluciferin luminescence, 40 min; inhibition, % at 12.5 µM; 6,200 tested, 69% active; AID 488917, 2010
# Casp3 select = caspase-3 protease inhibitors, confirmation, selectivity assay for SENP inhibitor project, biochemical, single concentration; 6,200 tested, 60% active; purified caspase-3, Z-DEVD-aminoluciferin luminescence, 60 min; inhibition, % at 12.5 µM; shares compounds with SENP7 block;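 active = mean inhibition above about 50%, limit read from the data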;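 note: plate controls were enzyme with DMSO for no effect and wells without caspase-3 for full effect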
# Luc interf = interferes with luciferase luminescence in SENP counter-screen | inhibition, % at 12.5 µM | 6,200 tested, 39% active | Pre-incubated SENP8/Z-RLRGG-aminoluciferin, luciferase luminescence interference | shares compounds with SENP7 block;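 active = mean inhibition above about 50% when retested at one dose, limit read from the data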;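 note: plate controls were DMSO wells with completed reaction for no effect and substrate without enzyme for full effect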
# Starred values were filed as active, the others as inactive; i = inactive; x = not tested or not shown.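 Rule for the calls, unless noted: active = mean inhibition above about 50% in the one-dose retest (limit read from the data); inactive = the rest.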
SMILES,SENP8 block-1,PPC-1+TRAIL kill,SENP6 block,TRAIL sens C8,SENP7 block,SENP8 block-2,PPC1 cytotox,SENP8 confirm,SENP6 confirm,SENP7 conf,Casp3 select,Luc interf
COc1ccc2cc(-c3cc(C(=O)O)c4ccccc4n3)ccc2c1,i,96*,83*,95*,63*,54*,96*,73*,72*,88*,81*,40
O=C(N/N=C/CCc1ccccc1)C1CCCCC1,14,3,1,-2,4,4,x,x,x,x,x,x
CCOc1ccc(/C=C2/SC(=O)NC2=S)cc1,12,13,74*,-4,10,45,x,19,20,41,8,22
CSc1nsc(N/N=C/c2ccc3c(c2)OCO3)c1C#N,-255,25,45,16,53*,24,x,4,10,17,20,23
CCCCCCCCCn1c2c(c(=N)c3c1CCC3)CCCC2,11,48,-7,31,7,-1,50,x,x,x,x,x
Cn1c(C(=O)Nc2ccc3c(c2)OCO3)cc2sccc21,-23,6,71*,32,63*,46,12,59*,61*,88*,47,44
O=c1c2ccccc2ncn1-c1ccc(Cl)c(Cl)c1,10,8,-3,-2,6,-5,x,x,x,x,x,x
Cc1ccc(/C=C/c2nc3ccccc3s2)s1,-114,85*,92*,67*,10,86*,83*,97*,100*,103*,95*,78*
N/C(=N\OC(=O)Cc1cccs1)c1ccc(Cl)cc1,0,-8,-2,-2,-1,-9,x,x,x,x,x,x
Cc1cccc(C(=O)n2c(=S)nc3ccccn32)c1,3,70*,91*,74*,90*,46,70*,77*,82*,92*,69*,56*
COc1cc(-c2cc(C(=O)N3CCN(c4ccccn4)CC3)c3ccccc3n2)cc(OC)c1OC,-341,x,1,20,1,-3,x,x,x,x,x,x
NC(=O)c1ccccc1-c1nc(-c2ccccc2)no1,18,1,-42,1,4,-17,x,x,x,x,x,x
CC(C)(C)C(=O)c1c(N)[nH]c(C(=O)c2ccccc2)c1-c1ccc(Br)cc1,19,x,x,-16,x,x,x,x,x,x,x,x
O=Cc1c(-c2ccccc2)cc2oc3ccccc3cc1-2,16,x,67*,51*,65*,78*,x,19,13,8,19,-1
O=C1c2ccccc2C(=O)C1c1ccc2ccccc2n1,19,84*,81*,84*,99*,81*,80*,10,34,42,30,20
Cc1ccc(CSc2nc3ncccc3[nH]2)cc1,11,49,81*,67*,67*,64*,48,7,77*,95*,43,81*
CCOc1ccc(NC(=O)CCNS(=O)(=O)c2ccc3c(c2)CC(C)N3C(C)=O)cc1 (stereo not given),7,x,-11,-8,0,-12,x,x,x,x,x,x
CCn1c(Cl)c(C=O)s/c1=N\S(=O)(=O)c1ccccc1,0,23,-2,39,-5,-4,38,x,x,x,x,x
COc1cccc(C(=O)Nc2nc3ccccc3[nH]2)c1,-1,71*,94*,83*,95*,90*,73*,6,93*,102*,96*,17
CCOC(=O)N1CCC(NS(=O)(=O)c2ccc(C#N)cc2)CC1,22,5,-20,6,-5,-4,x,x,x,x,x,x
O=C(NCc1ccc(Cl)cc1)C1CCCN(c2cnccn2)C1 (stereo not given),-417,x,13,6,4,3,x,x,x,x,x,x
Cc1cccc(-c2nc(-c3ccncc3)no2)c1,22,x,-5,17,82*,79*,x,58*,84*,97*,85*,56*
CCOc1ccc(-c2ccc(SC)nn2)cc1,5,91*,98*,92*,97*,93*,91*,93*,98*,102*,98*,36
Cc1ccc(-c2cc3nc(C)cc(NCc4ccco4)n3n2)cc1,-329,14,81*,63*,92*,74*,20,46,38,61*,63*,38
CN(C)CCCNC(=S)Nc1ccc(Br)cc1,33,-18,8,-17,-1,3,x,x,x,x,x,x
SMILES,SENP8 block-1,PPC-1+TRAIL kill,SENP6 block,TRAIL sens C8,SENP7 block,SENP8 block-2,PPC1 cytotox,SENP8 confirm,SENP6 confirm,SENP7 conf,Casp3 select,Luc interf
COc1ccc(N2CCN(c3ccc(NC(=O)C4CCCCC4)cc3C#N)CC2)cc1,-171,-5,-8,-6,1,-8,8,x,x,x,x,x
c1ccc2nc(-c3nc4ccccc4[nH]3)ccc2c1,-469,87*,97*,90*,100*,97*,84*,95*,98*,103*,98*,49
CCN(CC)CCn1nc2c3c(cccc3c1=O)-c1ccccc1-2,-130,20,-18,13,-7,-9,18,x,x,x,x,x
CCOC(=O)c1c(Nc2ccccc2N)cc(C)nc1C,21,-4,18,0,7,-3,-26,x,x,x,x,x
O=C(Nc1ccc2c(c1)OCCO2)c1ccc2nccnc2c1,16,50,53*,68*,2,39,49,50*,48,82*,80*,60*
CCOC(=O)c1c(NC(=O)c2noc(C)c2[N+](=O)[O-])sc(C(C)=O)c1C,-6,5,-16,-2,4,-1,-2,x,x,x,x,x

# High-throughput results: PubChem, Sanford-Burnham Center for Chemical Genomics
